# Assay results taken from PubChem BioAssay (Tox21).
# Inconclusive results are not listed. Activity calls are given as the source filed them. The call rests on the fitted dose curve; in most records, active means well fitted activation curve with a large enough effect in the repeat runs; inconclusive means weak or mixed curves; inactive means no such curve, though single readings can be large or run the other way.
# Target: Nuclear receptor subfamily 1 group I member 2 (Rattus norvegicus) (UniProt Q9R1A7)
# Assay: Rat pregnane X receptor (rPXR) activation by small molecules, qHTS assay (AID 1346983); further: nearly all actives have a fitted effect of over 20% in size
# Conditions: rPXR luciferase reporter cells, One-Glo luminescence, 24 h; max activation: active compounds read high
# In short: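 Cell-based rPXR activation assay: rPXR cells, 2,000 per well, rested 5hr at 37 C, then exposed to compounds in DMSO for 24 hr at 37 C. Luciferase activity read by One-Glo luminescence after 30 min at room temperature.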
# On the % scale 0 is the no-effect control and ±100 the full control effect.
# Nuclear receptor subfamily 1 group I member 2 (Rattus norvegicus), sequence (Q9R1A7 whole entry, looked up): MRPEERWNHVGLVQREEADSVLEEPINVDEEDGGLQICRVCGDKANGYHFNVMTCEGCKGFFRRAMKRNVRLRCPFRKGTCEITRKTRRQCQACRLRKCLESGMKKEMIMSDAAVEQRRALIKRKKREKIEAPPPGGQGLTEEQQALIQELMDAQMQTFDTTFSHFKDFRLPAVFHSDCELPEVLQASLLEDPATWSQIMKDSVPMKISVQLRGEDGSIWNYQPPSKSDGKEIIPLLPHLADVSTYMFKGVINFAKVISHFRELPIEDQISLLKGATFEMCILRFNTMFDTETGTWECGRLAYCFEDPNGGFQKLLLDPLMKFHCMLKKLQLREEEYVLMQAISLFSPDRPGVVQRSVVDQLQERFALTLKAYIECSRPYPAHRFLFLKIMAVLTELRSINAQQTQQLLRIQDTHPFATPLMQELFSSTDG
row,Compound,max activation
1,NCCc1ccn[nH]1,-4.71% (inactive)
2,O=C(O)/C=C/c1ccccc1,-6.4% (inactive)
3,COc1ccc(/C=N/NC(=O)c2ccncc2)cc1OC,-2.5% (inactive)
4,NS(=O)(=O)c1cc2c(cc1Cl)NC(C(Cl)Cl)NS2(=O)=O (configuration not stated),3.75% (inactive)
5,Nc1ccc(/C=C/c2ccc(N)cc2S(=O)(=O)O)c(S(=O)(=O)O)c1,-1.81% (inactive)
6,Cc1c(C(C)C)c(=O)n(-c2ccccc2)n1C,-1.17% (inactive)
7,O=C(CN1CCN(Cc2ccc3c(c2)OCO3)CC1)N1c2ccccc2Sc2ccccc21,6.39% (inactive)
8,Nc1ccc(S(=O)(=O)Nc2ccccn2)cc1,-1.43% (inactive)
9,OC(CCN1CCCCC1)(c1ccccc1)c1ccccc1,-1.14% (inactive)
10,CC(C)(CO)[C@@H](O)C(=O)NCCCO,-0.489% (inactive)
11,COCC(=O)Nc1c(I)c(C(=O)NCC(O)CO)c(I)c(C(=O)N(C)CC(O)CO)c1I (configuration not stated),-3.61% (inactive)
12,O=c1cc(O)c(Cl)c[nH]1,-3.03% (inactive)
13,COc1cc2c3cc1Oc1cc(ccc1O)C[C@@H]1c4c(cc(OC)c(O)c4Oc4ccc(cc4)C[C@@H]3N(C)CC2)CC[N+]1(C)C,-3.43% (inactive)
14,O=C(/C=C/c1ccccc1)NCCO,-0.885% (inactive)
15,CCNC(=O)/C=C/c1cccc(Br)c1,11.4% (inactive)
16,NS(=O)(=O)c1cc2c(cc1Cl)NC(CC1CCCC1)NS2(=O)=O (configuration not stated),-1.01% (inactive)
17,CC(=O)N(CC(O)CO)c1c(I)c(C(=O)NCC(O)CO)c(I)c(C(=O)NCC(O)CO)c1I (configuration not stated),-0.214% (inactive)
